Source: PubChem BioAssay (several laboratories)
In the library only some 4.9% were active in any assay of this set; here they are far more common.
PP1 counter: counter-screen for PP5 inhibitors: inhibitors of human PP1-alpha. purified PP1alpha, OMFP fluorescence. inhibition, % at 6.7 µM. hit rate 0.9% among 320,000;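 active = inhibition above the mean inhibition of all tested compounds plus 3 SD, computed separately for each screening campaign, cut at about 15% in these data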
Target sequence (P62136 whole entry, looked up): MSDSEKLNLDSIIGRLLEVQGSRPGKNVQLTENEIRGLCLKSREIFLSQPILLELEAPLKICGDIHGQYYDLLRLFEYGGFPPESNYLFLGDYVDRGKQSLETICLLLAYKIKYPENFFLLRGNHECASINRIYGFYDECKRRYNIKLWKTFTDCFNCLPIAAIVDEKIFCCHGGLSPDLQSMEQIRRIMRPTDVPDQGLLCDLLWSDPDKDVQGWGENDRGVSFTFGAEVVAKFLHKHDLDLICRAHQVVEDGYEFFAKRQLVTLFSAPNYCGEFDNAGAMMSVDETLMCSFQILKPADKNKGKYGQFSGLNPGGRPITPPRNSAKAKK
Beta apoptosis: blocks beta cell apoptosis. AID 435005. protection from apoptosis, % (no concentration beside the values). hit rate 0.8% among 300,000. INS-1E cytokine-induced death, ATP luminescence, 48 h; percent of positive-control rescue, neutral wells zero;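 active = Every replicate reaches about 75%, or at least half do and their mean reaches it too, limit read from the data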;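 also: higher means more ATP so stronger rescue from cytokine killing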
CSC inhib: cancer stem cell inhibition. hit rate 1.1% among 300,000. inhibition, % at 7.5 µM. cancer stem cell-like cells viability, luminescence; in the data active = inhibition above about 75%; tested in HMLE shEcad cells
Mdm2-MdmX inh: disrupts the human Mdm2-MdmX interaction | O15151+Q00987 | SaOS-2 split-luciferase Mdm2/MdmX complementation, luminescence | inhibition, % at 8 µM | hit rate 3% among 330,000 | AID 485346;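 active = inhibition of at least 50% at 8 µM in the primary screen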
Calb FLC: C. albicans growth modulation with fluconazole; growth inhibition, % (concentration not given with the values); AID 1979; hit rate 0.57% among 300,000; C. albicans CaCi-2 (fluconazole-resistant clinical isolate) + fluconazole, Alamar Blue growth, 48 h;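 active = growth inhibition above about 58% in most replicates, limit read from the data, passing the limit was not always enough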;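 also: all wells also contain fluconazole at 8 µg/ml as a sub-toxic cotreatment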
PP5 primary: blocks human protein phosphatase 5 activity; P53041; purified PP5c, OMFP substrate fluorescence; inhibition, % at 6.7 µM; hit rate 0.18% among 320,000;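 active = inhibition above the campaign's mean inhibition across all tested compounds plus 3 SD, cut at about 9.5% in these data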
Mdm2 MdmX conf: confirmation of human Mdm2/MdmX interaction inhibitors; shares compounds with Mdm2-MdmX inh; Mdm2-MdmX binding, luminescent assay; inhibition, % at 8 µM; hit rate 55% among 10,000; AID 489028; in the data active = inhibition above about 40%
FLuc counter: inhibits full-length luciferase, flagging false Mdm2/MdmX hits; shares compounds with Mdm2-MdmX inh; SaOS-2 full-length luciferase counterscreen, luminescence; inhibition, % at 8 µM; hit rate 77% among 6,200;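 active = mean inhibition at 8 µM reaching about 37%, which flags the compound as non-specific, limit read from the data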;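 also: p53-null SaOS-2 cells with luciferase driven by a doxycycline-inducible promoter; compound on cells about two nights before reading with doxycycline added after day one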
Each line names hits and unclear results; the compound was inactive in the other large screens (follow-up assays come after a bar, where shown).

Cc1cc(OCC(=O)N2CCN(c3ccccc3)CC2)c2c(C)c(C)c(=O)oc2c1	Mdm2-MdmX inh 64 | Mdm2 MdmX conf 67 | FLuc counter 87
CCc1cc2c3c(c1)C1(C(=O)N3C(C)(C)C=C2C)C(C#N)=C(N)Oc2[nH]c(=O)[nH]c(=O)c21 (stereo not drawn)	Mdm2-MdmX inh 57 | Mdm2 MdmX conf 41 | FLuc counter 81
COc1ccc(CCC(=O)Nc2ccc(-c3noc(-c4ccc(OC)c(OC)c4)n3)cc2)cc1	none (no result: Beta apoptosis)
Cc1cc(C(=O)COC(=O)c2ccc(O)cc2)c(C)n1-c1ccccc1F	Mdm2-MdmX inh 56.8 (no result: CSC inhib) | Mdm2 MdmX conf 64.1 | FLuc counter 137.8
O=C1CCCc2c1cc(C(=O)Nc1ccc(Br)cn1)c(=O)n2-c1ccccc1	Mdm2-MdmX inh 57 | Mdm2 MdmX conf inactive
Cc1ccc(C(=O)CN2/C(=C(\O)c3ccccc3)C(=O)c3ccccc3S2(=O)=O)c(C)c1	none
O=c1c2ccccc2nc(N/N=C/c2c(O)ccc3ccccc23)n1O	PP1 counter 18, Beta apoptosis 98, CSC inhib 112, Mdm2-MdmX inh 71, Calb FLC 106 | Mdm2 MdmX conf 68 | FLuc counter inactive
Cc1sc2ncnc(N/N=C/c3cccc(O)c3)c2c1C	none
Cn1c(=O)[nH]c(NC2CCCCC2)c(N=O)c1=O	none
CN(C)C(=O)C(CCN1CCC(O)(c2ccc(Cl)cc2)CC1)(c1ccccc1)c1ccccc1	Mdm2-MdmX inh 67 (no result: Calb FLC) | Mdm2 MdmX conf inactive | FLuc counter 85
CCC(=O)Nc1cccc(C(=O)/C=C/c2cc(Br)ccc2OC)c1	Mdm2-MdmX inh 97 | Mdm2 MdmX conf 80 | FLuc counter 59
O=C(CSc1nnc2ccccn12)N1CCc2ccccc21	none
Cc1nnc(SCC(=O)N2CCC(c3noc4ccc(F)cc34)CC2)s1	Mdm2-MdmX inh 78 | Mdm2 MdmX conf 69 | FLuc counter inactive
CCCCn1c(CCl)nc2cc(S(=O)(=O)N3CCOCC3)ccc21	Mdm2-MdmX inh 88 (no result: PP1 counter, Calb FLC, PP5 primary) | Mdm2 MdmX conf 53 | FLuc counter inactive
COc1cccc(NC(=O)CN2C(=O)NC(Cc3c[nH]c4ccccc34)C2=O)c1 (stereo not drawn)	none (no result: PP1 counter, Calb FLC, PP5 primary)
COC(=O)c1ccccc1NC(=O)c1c(O)c2c([nH]c1=O)CCCC2	Mdm2-MdmX inh 56 | Mdm2 MdmX conf inactive
Cc1ccc(C(=O)NN(CCC(=O)NC(C)(C)C)C2=NS(=O)(=O)c3ccccc32)cc1	none
COC(=O)c1c(NC(=O)c2ccco2)sc2c1CCN(C(C)=O)C2	none (no result: Beta apoptosis)
CC(=O)c1sc(-c2ccc(Cl)cc2)nc1C	none
COc1cccc2sc(Nc3nnc(-c4ccc(F)cc4)o3)nc12	CSC inhib 107, Mdm2-MdmX inh 64, Calb FLC 117 | Mdm2 MdmX conf 41 | FLuc counter 67
Cc1ccc(-n2c(COc3c(C)cccc3C)nnc2SCC(=O)Nc2nccs2)cc1	none
COc1ccc(-c2[nH]ncc2CN2CCC(OCc3ccccn3)CC2)c(F)c1	none
COc1ccc(CCN2C(=O)CS/C2=N\NC(=O)c2cccs2)cc1OC	none
Cc1cc(C)nc(SC2CCCCC2NS(=O)(=O)c2ccccc2)n1 (stereo not drawn)	none (no result: CSC inhib)
Cc1ccc(S(=O)(=O)N2C(=O)/C(=C3\SC(=S)NC3=O)c3ccccc32)cc1	Mdm2-MdmX inh 51 | Mdm2 MdmX conf inactive | FLuc counter 82
NCCCC[C@H]1CNC(=O)C(=O)N1CCCCC1CCCCC1	none
COC(=O)c1ccc2c(=O)n(Cc3ccco3)c(SCC(=O)Nc3ccc(C)c(Cl)c3)nc2c1	Mdm2-MdmX inh 67.8 | Mdm2 MdmX conf inactive
O=C(Nc1ccnn1C1CCN(Cc2cccc(O)c2)CC1)C1CCCC1	none (no result: Beta apoptosis)
COCCN(CC(=O)Nc1cccc(C)c1C)C(=O)c1ccc(-n2cccn2)cc1	none (no result: Calb FLC)
COc1ccccc1-c1nc(-c2ccccc2)[nH]c(=O)c1C#N	none
Cc1ccc(NC(=O)NCc2ccccn2)cc1	none
COc1ccc2ccccc2c1/C=N/NC(=O)c1cccc(Br)c1	none
Cc1ccc(C)c(N2CCN(S(=O)(=O)c3c(C)noc3/C=C/N(C)C)CC2)c1	Mdm2-MdmX inh 56 | Mdm2 MdmX conf inactive
CC1Cc2ccccc2N1c1ncnc(N)c1[N+](=O)[O-] (stereo not drawn)	Mdm2-MdmX inh 91 | Mdm2 MdmX conf 93 | FLuc counter 54
FC(F)(F)c1nnc(Nc2ccc(Cl)cc2)s1	none
Cc1cc(C)n(-c2nc(SCCN(C)C)c3c4c(sc3n2)COC(C)(C)C4)n1	Mdm2-MdmX inh 54 | Mdm2 MdmX conf 58 | FLuc counter 53
Cc1ccc(N(CC(=O)N/N=C/c2cccnc2)S(=O)(=O)c2ccccc2)cc1	none
Cc1ccc(Nc2nc(-c3cccnc3)nc3ccccc23)cc1	Mdm2-MdmX inh 63.5 (no result: Beta apoptosis) | Mdm2 MdmX conf 57.1 | FLuc counter 57.2
N#CC1=C(N)Oc2cc(N)ccc2C1c1ccccc1F (stereo not drawn)	Mdm2-MdmX inh 56 | Mdm2 MdmX conf 52 | FLuc counter 67
CSc1nccc(-c2nn(-c3ccc(C)cc3)ccc2=O)n1	Mdm2-MdmX inh 51 | Mdm2 MdmX conf 73 | FLuc counter 59
O=C(Oc1cc(Cl)ccc1Cl)c1ccc(N2CCOCC2)c([N+](=O)[O-])c1	none
CCOC(=O)C1=C(CSc2nc(CC)c(C)cc2C#N)OC(N)=C(C#N)C1c1ccc(OC)cc1 (stereo not drawn)	none
Cc1[nH]c2ccccc2c1C(O)CN1CCN(c2cccc(C(F)(F)F)c2)CC1 (stereo not drawn)	Mdm2-MdmX inh 59 | Mdm2 MdmX conf inactive
CC(=O)Nc1ccc(S(=O)(=O)NC2=NCN(c3ccc([N+](=O)[O-])cc3)CN2)cc1	Mdm2-MdmX inh 63 | Mdm2 MdmX conf inactive
COc1ccc(NC(=O)CSc2nc(C3CC3)nc3ccccc23)cc1	Mdm2-MdmX inh 60 (no result: CSC inhib) | Mdm2 MdmX conf inactive
Cn1ncc2c(Nc3ccccc3Br)ncnc21	none
Cc1noc2ncnc(Sc3c(Cl)cccc3Cl)c12	Mdm2-MdmX inh 54 | Mdm2 MdmX conf inactive
Cc1c2ccccc2c(C)c2c1ccc1ccccc12	Mdm2-MdmX inh 79 (no result: Calb FLC) | Mdm2 MdmX conf 40 | FLuc counter 98
CCn1c2ccccc2c2cc(NC(=O)c3coc(=O)c(Br)c3)ccc21	Mdm2-MdmX inh 74 | Mdm2 MdmX conf inactive | FLuc counter 38
CCO[C@@H]1OC(C(=O)NCc2nc3ccccc3[nH]2)=C[C@H](c2coc3ccccc3c2=O)[C@H]1CCCO	none
